Laboratory results from publication PMC7862700, “An all-to-all approach to the identification of sequence-specific readers for epigenetic DNA modifications on cytosine”.

Tests used:
Assay in all cases: DAPPL (digital affinity profiling via proximity ligation, sequencing); 10 mM Tris-HCl pH 7.5, 50 mM NaCl, 1 mM DTT, 4% glycerol, room temperature, 30 min; GST-TFs on glutathione beads, 16-mer random dsDNA library, 0.1% formaldehyde crosslink after washing; high values mean tight binding
Details in all cases: protein: recombinant; tags: N-terminal GST; dsDNA, one strand shown
[1] = molecular target: T1, FLI1 (Homo sapiens, UniProt Q01543 1-452)
T1 sequence: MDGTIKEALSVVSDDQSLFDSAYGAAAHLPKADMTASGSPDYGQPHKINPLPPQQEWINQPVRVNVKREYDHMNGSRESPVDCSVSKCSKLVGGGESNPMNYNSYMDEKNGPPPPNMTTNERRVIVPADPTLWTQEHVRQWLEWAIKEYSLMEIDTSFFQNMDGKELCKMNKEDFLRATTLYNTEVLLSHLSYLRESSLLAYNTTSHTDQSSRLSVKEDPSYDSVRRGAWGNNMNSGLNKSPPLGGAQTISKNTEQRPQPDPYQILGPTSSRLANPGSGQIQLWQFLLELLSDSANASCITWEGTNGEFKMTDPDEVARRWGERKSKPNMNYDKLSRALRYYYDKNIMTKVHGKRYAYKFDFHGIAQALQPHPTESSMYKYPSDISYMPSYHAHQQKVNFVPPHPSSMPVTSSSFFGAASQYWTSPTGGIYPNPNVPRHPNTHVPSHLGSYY
Procedure, shortened: (§1)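 After expression in yeast as GST fusions, human transcription factors were bound to glutathione beads, DNA-barcoded and mixed with a tag-only sample. The pools were incubated with 200 nmole of a 16-mer random double-stranded DNA library in Tris/NaCl/DTT/glycerol buffer (30 min, room temperature), washed and crosslinked with 0.1% formaldehyde. Proximity ligation with BsaI/T4 ligase ran for 1 h at 37 °C, before PCR amplification and sequencing on an Illumina NextSeq500. Binding signal is a hexamer's read frequency for a factor divided by its frequency for the tag-only sample.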

[2] = molecular target: T2, ELK1 (Homo sapiens, UniProt P19419 1-428)
T2 sequence: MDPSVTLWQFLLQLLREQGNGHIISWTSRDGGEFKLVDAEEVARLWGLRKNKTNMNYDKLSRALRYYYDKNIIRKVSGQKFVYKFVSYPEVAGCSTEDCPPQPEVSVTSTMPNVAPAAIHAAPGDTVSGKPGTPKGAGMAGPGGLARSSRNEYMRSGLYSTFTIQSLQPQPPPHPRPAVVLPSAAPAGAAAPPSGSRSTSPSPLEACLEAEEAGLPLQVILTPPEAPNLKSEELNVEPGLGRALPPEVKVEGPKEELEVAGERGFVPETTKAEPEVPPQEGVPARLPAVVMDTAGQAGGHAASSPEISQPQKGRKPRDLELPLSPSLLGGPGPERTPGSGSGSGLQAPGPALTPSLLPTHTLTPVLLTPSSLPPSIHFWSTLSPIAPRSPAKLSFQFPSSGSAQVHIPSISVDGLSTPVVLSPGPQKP
Procedure, shortened: as §1

[3] = molecular target: T3, GABPA (Homo sapiens, UniProt Q06546 1-454)
T3 sequence: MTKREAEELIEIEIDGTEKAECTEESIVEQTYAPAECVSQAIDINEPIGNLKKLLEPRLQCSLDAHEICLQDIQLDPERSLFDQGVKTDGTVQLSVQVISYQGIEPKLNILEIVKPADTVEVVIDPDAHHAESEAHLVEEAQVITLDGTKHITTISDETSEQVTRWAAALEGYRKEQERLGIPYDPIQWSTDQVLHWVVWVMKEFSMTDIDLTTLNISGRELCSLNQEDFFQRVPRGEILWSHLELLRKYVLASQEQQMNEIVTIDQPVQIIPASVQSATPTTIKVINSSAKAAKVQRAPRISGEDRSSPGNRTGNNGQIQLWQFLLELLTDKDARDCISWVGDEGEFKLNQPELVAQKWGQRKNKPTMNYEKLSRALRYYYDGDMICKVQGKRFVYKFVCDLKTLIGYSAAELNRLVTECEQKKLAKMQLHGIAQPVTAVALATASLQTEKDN
Procedure, shortened: as §1

[4] = molecular target: T4, ERG (Homo sapiens, UniProt P11308 1-479)
T4 sequence: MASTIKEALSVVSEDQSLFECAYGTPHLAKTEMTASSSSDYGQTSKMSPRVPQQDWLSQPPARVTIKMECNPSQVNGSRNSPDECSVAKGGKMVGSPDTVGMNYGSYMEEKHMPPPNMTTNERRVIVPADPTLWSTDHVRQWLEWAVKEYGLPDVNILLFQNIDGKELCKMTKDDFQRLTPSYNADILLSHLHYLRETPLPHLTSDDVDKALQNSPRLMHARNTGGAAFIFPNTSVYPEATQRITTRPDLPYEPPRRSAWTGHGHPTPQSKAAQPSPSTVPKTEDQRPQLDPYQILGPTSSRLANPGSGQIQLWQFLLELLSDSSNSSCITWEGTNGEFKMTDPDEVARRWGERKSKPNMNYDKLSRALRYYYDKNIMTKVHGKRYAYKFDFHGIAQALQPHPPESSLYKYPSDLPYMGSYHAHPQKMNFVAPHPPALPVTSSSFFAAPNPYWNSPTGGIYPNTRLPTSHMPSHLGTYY
Procedure, shortened: as §1

[5] = molecular target: ELF1 (Homo sapiens, UniProt P32519 1-619)
Procedure, shortened: as §1

[6] = molecular target: T5, EHF (Homo sapiens, UniProt Q9NZC4 1-300)
T5 sequence: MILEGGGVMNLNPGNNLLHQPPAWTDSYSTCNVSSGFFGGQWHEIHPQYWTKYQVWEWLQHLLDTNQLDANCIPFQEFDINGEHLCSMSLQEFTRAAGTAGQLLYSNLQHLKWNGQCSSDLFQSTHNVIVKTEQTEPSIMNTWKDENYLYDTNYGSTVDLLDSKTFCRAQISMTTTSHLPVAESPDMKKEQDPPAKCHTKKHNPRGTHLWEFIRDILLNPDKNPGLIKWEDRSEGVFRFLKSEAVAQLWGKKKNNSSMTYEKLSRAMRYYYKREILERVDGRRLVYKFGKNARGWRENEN
Procedure, shortened: as §1

[7] = molecular target: SPI1 (Homo sapiens, UniProt P17947 1-270)
Procedure, shortened: as §1

[8] = molecular target: SPIB (Homo sapiens, UniProt Q01892 1-262)
Procedure, shortened: as §1

[9] = molecular target: T6, ELK3 (Homo sapiens, UniProt P41970 1-407)
T6 sequence: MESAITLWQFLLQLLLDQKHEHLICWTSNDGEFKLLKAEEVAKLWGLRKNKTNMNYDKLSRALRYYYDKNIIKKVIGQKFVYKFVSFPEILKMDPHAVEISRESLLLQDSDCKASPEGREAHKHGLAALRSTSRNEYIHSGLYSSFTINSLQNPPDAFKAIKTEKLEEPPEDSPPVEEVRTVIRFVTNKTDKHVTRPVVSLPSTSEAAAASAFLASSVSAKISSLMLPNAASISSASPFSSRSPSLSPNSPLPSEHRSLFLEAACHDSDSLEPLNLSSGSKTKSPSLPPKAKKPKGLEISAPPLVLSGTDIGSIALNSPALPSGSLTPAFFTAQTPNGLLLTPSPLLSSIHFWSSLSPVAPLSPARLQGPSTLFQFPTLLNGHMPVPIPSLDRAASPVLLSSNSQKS
Procedure, shortened: as §1

Chain of ELF1 (P32519 whole entry): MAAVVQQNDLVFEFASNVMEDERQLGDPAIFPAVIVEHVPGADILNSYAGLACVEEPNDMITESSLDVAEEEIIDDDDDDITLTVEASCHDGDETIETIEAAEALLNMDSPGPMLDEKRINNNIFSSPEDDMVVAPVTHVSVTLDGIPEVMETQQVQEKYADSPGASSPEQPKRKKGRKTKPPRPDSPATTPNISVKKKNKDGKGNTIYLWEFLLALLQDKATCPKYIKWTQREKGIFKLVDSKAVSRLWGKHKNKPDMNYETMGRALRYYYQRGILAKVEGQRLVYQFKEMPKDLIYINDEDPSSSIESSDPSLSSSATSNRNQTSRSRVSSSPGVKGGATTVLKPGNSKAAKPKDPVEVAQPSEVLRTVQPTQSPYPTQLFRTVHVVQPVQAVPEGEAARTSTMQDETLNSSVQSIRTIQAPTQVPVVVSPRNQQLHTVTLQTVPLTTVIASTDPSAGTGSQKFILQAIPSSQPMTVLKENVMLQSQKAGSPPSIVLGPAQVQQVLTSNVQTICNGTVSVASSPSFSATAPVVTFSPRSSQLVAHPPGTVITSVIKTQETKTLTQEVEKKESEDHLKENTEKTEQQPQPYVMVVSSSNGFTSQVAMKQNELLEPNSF
Chain of SPIB (Q01892 whole entry): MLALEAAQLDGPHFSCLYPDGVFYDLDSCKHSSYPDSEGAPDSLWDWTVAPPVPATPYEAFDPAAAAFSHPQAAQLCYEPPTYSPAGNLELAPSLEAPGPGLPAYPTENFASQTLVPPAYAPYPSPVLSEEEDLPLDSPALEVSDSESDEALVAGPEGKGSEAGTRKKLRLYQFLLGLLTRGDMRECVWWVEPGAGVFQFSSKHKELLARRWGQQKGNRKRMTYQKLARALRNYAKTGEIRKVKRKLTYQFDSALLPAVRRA

Row | Sequence | binding signal [1] | binding signal [2] | binding signal [3] | binding signal [4] | binding signal [5] | binding signal [6] | binding signal [7] | binding signal [8] | binding signal [9]
1 | TTATTG | 1.24 fold enrichment (6-mer frequency, TF over GST control) | 1.27 fold enrichment (6-mer frequency, TF over GST control) | 1.28 fold enrichment (6-mer frequency, TF over GST control) | 1.24 fold enrichment (6-mer frequency, TF over GST control) | 1.3 fold enrichment (6-mer frequency, TF over GST control) | 1.29 fold enrichment (6-mer frequency, TF over GST control) | 1.18 fold enrichment (6-mer frequency, TF over GST control) | 1.31 fold enrichment (6-mer frequency, TF over GST control) | 1.38 fold enrichment (6-mer frequency, TF over GST control)
2 | ACTACG | 1.33 fold enrichment (6-mer frequency, TF over GST control) | 1.28 fold enrichment (6-mer frequency, TF over GST control) | 1.32 fold enrichment (6-mer frequency, TF over GST control) | 1.24 fold enrichment (6-mer frequency, TF over GST control) | 1.34 fold enrichment (6-mer frequency, TF over GST control) | 1.36 fold enrichment (6-mer frequency, TF over GST control) | 1.26 fold enrichment (6-mer frequency, TF over GST control) | 1.47 fold enrichment (6-mer frequency, TF over GST control) | 1.32 fold enrichment (6-mer frequency, TF over GST control)
3 | TTATCG | 1.17 fold enrichment (6-mer frequency, TF over GST control) | 1.28 fold enrichment (6-mer frequency, TF over GST control) | 1.3 fold enrichment (6-mer frequency, TF over GST control) | 1.3 fold enrichment (6-mer frequency, TF over GST control) | 1.25 fold enrichment (6-mer frequency, TF over GST control) | 1.25 fold enrichment (6-mer frequency, TF over GST control) | 1.15 fold enrichment (6-mer frequency, TF over GST control) | 1.13 fold enrichment (6-mer frequency, TF over GST control) | 1.17 fold enrichment (6-mer frequency, TF over GST control)
4 | ATTTAC | 1.22 fold enrichment (6-mer frequency, TF over GST control) | 1.29 fold enrichment (6-mer frequency, TF over GST control) | 1.23 fold enrichment (6-mer frequency, TF over GST control) | 1.27 fold enrichment (6-mer frequency, TF over GST control) | 1.28 fold enrichment (6-mer frequency, TF over GST control) | 1.33 fold enrichment (6-mer frequency, TF over GST control) | 1.28 fold enrichment (6-mer frequency, TF over GST control) | 1.23 fold enrichment (6-mer frequency, TF over GST control) | 1.21 fold enrichment (6-mer frequency, TF over GST control)
5 | GTAAAC | 1.16 fold enrichment (6-mer frequency, TF over GST control) | 1.26 fold enrichment (6-mer frequency, TF over GST control) | 1.26 fold enrichment (6-mer frequency, TF over GST control) | 1.19 fold enrichment (6-mer frequency, TF over GST control) | 1.17 fold enrichment (6-mer frequency, TF over GST control) | 1.25 fold enrichment (6-mer frequency, TF over GST control) | 1.25 fold enrichment (6-mer frequency, TF over GST control) | 1.25 fold enrichment (6-mer frequency, TF over GST control) | 1.25 fold enrichment (6-mer frequency, TF over GST control)
6 | TTATAT | 1.26 fold enrichment (6-mer frequency, TF over GST control) | 1.42 fold enrichment (6-mer frequency, TF over GST control) | 1.39 fold enrichment (6-mer frequency, TF over GST control) | 1.4 fold enrichment (6-mer frequency, TF over GST control) | 1.34 fold enrichment (6-mer frequency, TF over GST control) | 1.41 fold enrichment (6-mer frequency, TF over GST control) | 1.32 fold enrichment (6-mer frequency, TF over GST control) | 1.51 fold enrichment (6-mer frequency, TF over GST control) | 1.18 fold enrichment (6-mer frequency, TF over GST control)
7 | TTCTTA | 1.42 fold enrichment (6-mer frequency, TF over GST control) | 1.43 fold enrichment (6-mer frequency, TF over GST control) | 1.37 fold enrichment (6-mer frequency, TF over GST control) | 1.4 fold enrichment (6-mer frequency, TF over GST control) | 1.37 fold enrichment (6-mer frequency, TF over GST control) | 1.28 fold enrichment (6-mer frequency, TF over GST control) | 1.34 fold enrichment (6-mer frequency, TF over GST control) | 1.28 fold enrichment (6-mer frequency, TF over GST control) | 1.5 fold enrichment (6-mer frequency, TF over GST control)
8 | TCCTAC | 1.48 fold enrichment (6-mer frequency, TF over GST control) | 1.46 fold enrichment (6-mer frequency, TF over GST control) | 1.43 fold enrichment (6-mer frequency, TF over GST control) | 1.42 fold enrichment (6-mer frequency, TF over GST control) | 1.31 fold enrichment (6-mer frequency, TF over GST control) | 1.45 fold enrichment (6-mer frequency, TF over GST control) | 1.52 fold enrichment (6-mer frequency, TF over GST control) | 1.65 fold enrichment (6-mer frequency, TF over GST control) | 1.56 fold enrichment (6-mer frequency, TF over GST control)
